# Screening results: PubChem, The Scripps Research Institute Molecular Screening Center
# ssDAF-12 act: activates DAF-12 receptor from parasite S. stercoralis | HEK293 ssDAF-12/GRIP1 lit1-tk-luc reporter, luminescence; % of 3 µM dafachronic acid response | activation, % at 6.8 µM | actives 1% (n = 370,000);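 active = activation above the mean over all tested compounds plus 3 SD, cut at about 0.9% in these data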;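 note: 0% = DMSO-only wells and 100% = 3 µM delta7-dafachronic acid wells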
# DAX1 inh-1: DAX1 (NR0B1) inhibition, primary screen; HEK293T StAR-luciferase reporter, SF-1/DAX-1 repression relief; inhibition, % at 6.8 µM; actives 1.1% (n = 370,000); AID 652010;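 active = inhibition above the mean over all tested compounds plus 3 SD, cut at about 3.6% in these data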;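 note: 0% = DAX-1 cells with DMSO and 100% = cells lacking DAX-1 with DMSO; higher inhibition means more luminescence from relief of DAX-1 repression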
# hcDAF12 agonist: activates DAF-12 receptor from parasite H. contortus; HEK293 hcDAF-12 lit1-tk-luc reporter, luminescence; 0% DMSO, 100% Δ7-dafachronic acid; activation, % at 6.8 µM; actives 1.4% (n = 370,000); AID 652067;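 active = activation above the mean of all tested compounds plus 3 SD, cut at about 5.5% in these data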;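 note: 100% = response to 3 µM Δ7-dafachronic acid high control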
# DAX1 inh-2: inhibits human nuclear receptor DAX1 | P51843 | HEK293 Gal4-DAX1 luciferase reporter, luminescence | inhibition, % at 6.75 µM | actives 0.99% (n = 340,000);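 active = inhibition above the mean over all tested compounds plus 3 SD, cut at about 4.2% in these data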;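 note: 0% = DAX1-transfected cells with DMSO and 100% = empty-vector control cells with DMSO; inhibition shows as a rise in luminescence from relieved DAX1 repression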
# hgDAF12 agonist: hgDAF-12 agonism, primary luciferase screen; HEK293 GAL4-hgDAF12 UAS-luciferase reporter, agonist luminescence; normalized to butyrate control; activation, % at 6.8 µM; actives 1.8% (n = 370,000); AID 687014;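 active = activation above a cutoff set at the mean of all screened compounds plus 3 SD, cut at about 10% in these data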;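 note: 0% = DMSO wells and 100% = sodium butyrate wells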
# LXRb hcDAF ctr: counter-screen for hcDAF-12 agonists: agonists of human LXR-beta; shares compounds with hcDAF12 agonist; HEK293 Gal4-LXR tk-luc reporter, luminescence, 24 h; normalized: DMSO 0%, positive control 100%; activation, % at 6.8 µM; 3,400 tested, under 10 active;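 active = mean percent activation of the reporter above a cutoff set as the average over tested compounds plus their standard deviation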
# Target sequence (P55055 whole entry, looked up, the tested form may be a part): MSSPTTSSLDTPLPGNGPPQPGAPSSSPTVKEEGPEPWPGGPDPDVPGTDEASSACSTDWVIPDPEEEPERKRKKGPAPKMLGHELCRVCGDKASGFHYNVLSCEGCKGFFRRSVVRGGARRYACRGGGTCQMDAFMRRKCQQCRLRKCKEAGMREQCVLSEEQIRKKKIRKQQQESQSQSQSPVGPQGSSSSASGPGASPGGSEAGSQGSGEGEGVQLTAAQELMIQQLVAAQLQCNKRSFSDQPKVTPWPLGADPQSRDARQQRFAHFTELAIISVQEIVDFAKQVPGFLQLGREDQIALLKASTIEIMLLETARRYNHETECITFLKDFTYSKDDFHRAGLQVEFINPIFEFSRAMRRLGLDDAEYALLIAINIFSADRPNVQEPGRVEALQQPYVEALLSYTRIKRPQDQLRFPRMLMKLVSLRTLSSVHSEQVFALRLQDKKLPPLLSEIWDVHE
# hcDAF12 conf: hcDAF-12 agonism, confirmation assay; shares compounds with hcDAF12 agonist; HEK293 hcDAF-12 lit1-tk-luc reporter, luminescence; % of Δ7-dafachronic acid response; activation, % at 6.8 µM; actives 61% (n = 3,400);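 active = mean activation across triplicate tests above the threshold derived from the earlier primary screen, cut at about 5.5% in these data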;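 note: 0% = DMSO only wells and 100% = 3 µM Δ7-dafachronic acid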
# * hit, by the source's call; nt = no result given. In the library only some 4.1% were active in any assay of this set; here they are far more common.
SMILES,ssDAF-12 act,DAX1 inh-1,hcDAF12 agonist,DAX1 inh-2,hgDAF12 agonist,LXRb hcDAF ctr,hcDAF12 conf
Cc1ccc(Nc2nc3ccccc3nc2-n2nc(C)cc2C)cc1,0,0,8.8*,0,6,0,2
Cc1nc2ccccc2nc(C)c1=NOCc1ccccc1Cl,0,1,8.7*,1,11*,0,-1
Cc1cnc(NC(=O)C2COc3ccccc3O2)s1 (stereo unspecified),-1,1,9.2*,-3,4,1,7.2*
CN1CC(=O)N2[C@@H](C[C@]3(c4c[nH]c5ccccc45)c4ccccc4N(S(=O)(=O)c4ccccc4)[C@H]23)C1=O,0,nt,6.6*,nt,-1,0,4
Cn1c(Cl)c(C(=O)Nc2ccc(Cl)cc2)c2ccccc21,1,0,6.8*,3,8,0,5.9*
Cn1c(=N)n(CC(=O)c2ccc(Br)cc2)c2ccccc21,4.4*,2,23*,4.9*,17*,3,29*
COc1cc2cc(CN(C(=O)NC3CCCCC3)C3CCCC3)c(=O)[nH]c2cc1OC,-1,0,0,0,-3,nt,nt
O=C(Nc1ccccc1)Nc1cccc(Cl)c1Cl,-1,0,7.3*,3,6,0,2
COC(=O)C1=C(C)N(Cc2cccc(C(F)(F)F)c2)C(=NCc2ccc3c(c2)OCO3)NC1c1ccccc1C(F)(F)F (stereo unspecified),-1,-1,-1,nt,-1,nt,nt
COc1ccc(-n2c(SCC(=O)Nc3ccc(NC(C)=O)cc3)nc3c([nH]c4ccccc43)c2=O)cc1OC,1.0*,-1,9.6*,0,0,0,6.7*
Cc1ccc(NC(=O)c2cc3ccccc3o2)cc1Cl,0,3,8.8*,6.8*,13*,1,5.9*
CCOC(=O)c1sc(NC(=O)c2cccs2)nc1C,1.9*,1,11*,2,6,1,6.3*
Cc1cc2c(c(=O)o1)[C@@]1(C(=O)N(c3ccccc3)c3ccccc31)C1=C(CCCC1=O)O2,-1,-1,-2,nt,3,nt,nt
COc1cccc(C(=O)Nc2ccc(C(=O)NCC3COc4ccccc4O3)cc2)c1 (stereo unspecified),-1,-2,-5,nt,0,nt,nt
C[C@@H]1ON(C)[C@H]2C[C@H]3c4[nH]c5c(-c6cccc(Cl)c6)cccc5c4CCN3C(=O)[C@@H]12,0,-1,-3,nt,-1,nt,nt
CCCCCCn1cc(CN(C)C2CN(Cc3cn(CCCCCC)nn3)S(=O)(=O)C2)nn1 (stereo unspecified),-2,0,1,nt,-1,nt,nt
CSc1ccccc1NC(=O)c1cc(CC(C)C)on1,0,2,7.5*,0,11*,0,4
O=C(Cn1nc(C(=O)O)c2ccccc2c1=O)c1c[nH]c2ccccc12,1,0,7.3*,-1,3,0,4
O=C(O)c1ccccc1NC(=O)c1cc2ccccc2oc1=O,-1,1,2,1,2,nt,nt
Cc1ccc(-c2cc(-c3ccccc3)no2)cc1,1.8*,3.7*,14*,2,14*,2,14*
CCOc1cc(N2CCOCC2)c(OCC)cc1NC(=O)Cn1cnnn1,-1,1,0,0,-1,nt,nt
COc1ccc(-c2nc3n(c2C)Cc2ccccc2-3)cc1,2.2*,1,9.9*,4,12*,1,7.5*
COc1cccc(C(=O)NC(=S)Nc2cccnc2)c1,1.0*,1,7.8*,0,7,0,1
CC(C)(N[C@@H](Cc1c[nH]c2ccccc12)C(=O)NCCc1c[nH]c2ccccc12)C(=O)NC1CCCCC1,-1,nt,3,nt,-4,nt,nt
C#Cc1ccc2c(c1)COc1c3ccccc3nn1-2,1.8*,3,11*,2,12*,2,8.3*
CCN(CC)c1ccc(/C=N/N(c2ccccc2)c2ccccc2)c(O)c1,1.1*,0,12*,0,6,0,5
CCCN1CCCCC(NC(=O)c2cccs2)C1=O (stereo unspecified),0,0,1,nt,-1,nt,nt
N#C/C(=C\c1ccc(-c2nc3ccccc3s2)o1)C(N)=O,1,0,6.8*,-1,5,1,4
